The record followed here is the antibiotic and cytotoxicity screens of Wong et al. (2023).

Screen size: about 39,000 compounds; about 1,500 (3.8%) were called active. This excerpt belongs to a sample that is enriched for actives.

The subject of the assay is HSkMC (human skeletal muscle cells). Description: cytotoxicity call (relative viability < 0.9). The note with it: 10 µM.
As to `COc1ccc(S(=O)(=O)N(C)C[C@H]2OCc3cnnn3CCCC(=O)N([C@H](C)CO)C[C@@H]2C)cc1`, the cytotoxicity call was “inactive”.
The value for `C[C@H]1CN([C@@H](C)CO)S(=O)(=O)c2ccc(C#CCC3CCCC3)cc2O[C@@H]1CN(C)C(=O)c1cnccn1` was “inactive”; that for `Cc1noc(C)c1NC(=O)N(C)C[C@@H]1Oc2c(NC(=O)c3ccc(-c4nccs4)cc3)cccc2C(=O)N([C@H](C)CO)C[C@@H]1C` was “inactive”.
As for `O=C(C[C@H]1C[C@H]2c3cc(NC(=O)c4ccc5c(c4)OCO5)ccc3O[C@H]2[C@@H](CO)O1)NCc1ccc(Oc2ccccc2)cc1`, the entry is “inactive”.
As for `COc1ccc(-c2cnc3c(c2)C(=O)N([C@H](C)CO)C[C@@H](C)[C@H](CN(C)C(=O)Cc2cccnc2)O3)cc1`, the entry is “inactive”; as for `C=C1[N-]O[N+](O)=C1CN(Cc1c(C)no[n+]1[O-])OC(C)=O`, “inactive”; as for `COc1ccc(NC(=O)N2C[C@H](O)COC[C@H]3O[C@H](CC(=O)NC4Cc5ccccc5C4)CC[C@@H]32)cc1`, “inactive”.
As to `Cc1noc(C)c1NC(=O)Nc1ccc2c(c1)C(=O)N([C@@H](C)CO)C[C@H](C)[C@@H](CN(C)Cc1ccc3c(c1)OCO3)OCCCC[C@@H](C)O2`, the cytotoxicity call is “inactive”.
As for `COc1ccc(C#Cc2ccc([C@H]3[C@@H](CO)N4CCCCN(S(=O)(=O)c5cn(C)cn5)C[C@H]34)cc2)cc1`, the entry is “active”.
As for `C[C@@H]1CCCCO[C@@H](CN(C)C(=O)Nc2cccc3ccccc23)[C@@H](C)CN([C@H](C)CO)C(=O)c2cc(NC(=O)Nc3cccc4ccccc34)ccc2O1`, the entry is “inactive”; as for `Cc1nn(C)cc1NC(=O)C[C@@H]1CC[C@H]2[C@H](COc3ccc(NC(=O)C4CCOCC4)cc3C(=O)N2C)O1`, “inactive”; as for `Cc1ccc(S(=O)(=O)N(C)C[C@@H]2Oc3c(NC(=O)c4cnccn4)cccc3C(=O)N([C@H](C)CO)C[C@@H]2C)cc1`, “inactive”.
In the case of `C[C@H](CO)N1C[C@H](C)[C@H](CN(C)Cc2cccc(C(F)(F)F)c2)Oc2ncc(-c3cccc(F)c3)cc2C1=O`, the cytotoxicity call was “inactive”.
As for `O=C(O)C1(c2cccs2)CCCC1`, the entry is “inactive”; as for `C[C@@H]1CN([C@@H](C)CO)S(=O)(=O)c2ccc(-c3cncnc3)cc2O[C@H]1CN(C)C(=O)c1ccc2c(c1)OCO2`, “inactive”.
As for `COc1ccc(S(=O)(=O)N(C)C[C@@H]2Oc3c(NC(=O)c4ccncc4)cccc3C(=O)N([C@H](C)CO)C[C@@H]2C)cc1`, the entry is “inactive”.
`OC[C@H]1O[C@@H](S[C@@H]2O[C@H](CO)[C@H](O)[C@H](n3cc(-c4cccc(F)c4)nn3)[C@H]2O)[C@H](O)[C@@H](n2cc(-c3cccc(F)c3)nn2)[C@H]1O`: the cytotoxicity call is “inactive”.
The value for `COc1ccc(S(=O)(=O)Nc2ccc3c(c2)CC(=O)N([C@H](C)CO)C[C@@H](C)[C@@H](CN(C)Cc2ccc(Cl)c(Cl)c2)O3)cc1` was “active”; that for `CCCC(=O)Nc1ccc2c(c1)OC[C@@H](C)N(C(=O)CN1CCOCC1)C[C@@H](C)[C@H](OC)CN(C)C2=O` was “inactive”; that for `C[C@@H]1CN([C@H](C)CO)C(=O)Cc2cc(NC(=O)Cc3ccccc3)ccc2O[C@H]1CN(C)Cc1ccc(C(F)(F)F)cc1` was “inactive”.
As for `C[C@H](CO)N1C[C@H](C)[C@H](CN(C)Cc2ccc(C(=O)O)cc2)Oc2ccc(NC(=O)c3ccncc3)cc2CC1=O`, the entry is “inactive”; as for `C[C@@H]1CN([C@H](C)CO)C(=O)c2cccc(NC(=O)Nc3ccc(C(F)(F)F)cc3)c2O[C@@H]1CN(C)CC1CCCCC1`, “active”.
The value for `O=C(Nc1cccc(C(F)(F)F)c1)c1ccc2ccccc2c1` was “inactive”; that for `C[C@](N)(Cc1ccc(O)c(O)c1)C(=O)O` was “inactive”.
With `C[C@@H]1CN([C@H](C)CO)C(=O)c2cccc(NC(=O)Nc3ccc(C(F)(F)F)cc3)c2O[C@H]1CN(C)CC1CCCCC1`, the cytotoxicity call is “active”.
